Marburg entry inh: Marburg virus entry inhibition; Potency, µM (doses to about 37.8 µM), for the others: at the highest dose activity change, negative = inhibition, usual class: inhibitors; hit rate 1.8% among 300,000; Marburg virus pseudotyped entry inhibition, cell reporter; calls by dose curve; tested in HEK293 cells; further: potency means the concentration at half of the fitted maximal effect
LASV entry inh: inhibitors of Lassa virus binding or cell entry; Lassa virus pseudotype entry inhibition, cell reporter; Potency, µM (highest dose often 37.9 µM), for inactives: at the top dose activity change, negative = inhibition, usual class: inhibitors; hit rate 1.2% among 300,000; calls by dose curve; tested in HEK293 cells; further: potency means the concentration at half of the fitted maximal effect; nearly all actives have a fitted effect of over 50% in size
HCMV antiviral: human cytomegalovirus inhibition. HFF cells, HCMV-luciferase reporter, 72 h; active compounds read low. activity change, negative = inhibition, % at 57.5 µM. hit rate 4.5% among 410,000; in the data active means activity change below about -60%; inconclusive means no clear call, values can overlap the other calls; inactive means above about -39%
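Compounds were evaluated in HFFs infected with an HCMV luciferase reporter virus (MOI 1 PFU/cell). Luciferase in lysates collected 72 h post infection served as the replication measure.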
FMDV antiviral: foot and mouth disease virus antiviral activity | FMDV antiviral cell-based qHTS | Potency, µM (top dose mostly 57.9 µM), without a hit: top-dose activity change, negative = inhibition, most hits filed as inhibitors | hit rate 1.2% among 410,000; calls by dose curve; tested in HEK293T cells; further: read-out not given here; potency means the concentration at half of the fitted maximal effect; nearly all actives have a fitted effect of over 45% in size
Numbers without * were called inactive; ? = inconclusive; . = no result shown; ! = a repeat was not active; [ ] = another dose, or the depositor's remark. The list is not random: actives were taken first. Their share in the collection is about 6.2%. On the % scale 0 is the no-effect control and ±100 the full control effect.

SMILES	Marburg entry inh	LASV entry inh	HCMV antiviral	FMDV antiviral
CC(C)(C)c1ccc(N/N=C(\C#N)S(=O)(=O)C(C)(C)C)cc1	10µM*	?	?	-23%
COc1ccc2c(c1)CCc1c(C(=O)Nc3c(C)nn(Cc4ccccc4)c3C)noc1-2	12%[46.1 µM]	6%[46.1 µM]	-67*!	28µM*
CN1CCN(c2nc(N3CCN(CCO)CC3)nc3ccccc23)CC1	?	?	-18	0%
CCN1CCN(C(=O)c2oc(=O)c3ccccc3c2-c2ccc(C)cc2)CC1	16%	-22%	-27	9%
Fc1ccc(Nc2nc(-c3ccncc3)nc3ccccc23)cc1F	7.1µM*	6%[46.1 µM]	12	?
c1ccc(CNc2nc(CN3CCOCC3)nc3scc(-c4ccccc4)c23)cc1	?	2%	0	-3%
Cc1cccc(CNc2ncnc3ccc(-c4ccoc4)cc23)c1	.	.	14	?
c1ccc(Sc2cnc3ccccc3n2)cc1	5%	?	-5	58%
Cc1ccc(Nc2cc(C)nc3ccc(C)cc23)cc1	11µM*	?	-39	-28%
O=S(=O)(NCc1ccncc1)c1ccc(Br)s1	?	-16%	-61*	-16%
COc1ccc(-c2ccc3c(c2)CN(c2cccc(Cl)c2)Cc2cnnn2-3)cc1	.	.	-102*	-17%
COC(=O)C1=C(c2cc3ccccc3s2)C[C@@H]2CC[C@H]1N2C(=O)NCC1CC1	.	.	-32	-29%
N#CC1c2ccccc2-n2nncc2CN1S(=O)(=O)c1ccc(Cl)cc1 (stereo not drawn)	.	.	-14	3%
CCN1CCN(C(=O)c2cc(COc3ccc4ncccc4c3)on2)CC1	-19%[46.1 µM]	.	-82*	?
O=C1COc2ccc(C(=O)/C=C/c3ccccc3)cc2N1	6%	?	-84*	-1%
COCCCN=C1NN=C(c2cc(C)n(-c3ccccc3F)c2C)CS1	2.1µM*	15µM*	?	-7%
CN(C(=O)c1ccncc1)C1CCS(=O)(=O)C1 (stereo not drawn)	2%	13%	21	-8%
O=C(CCCCCn1c(=S)[nH]c2cc3c(cc2c1=O)OCO3)NCCc1ccccc1	.	.	61	3%
O=C(CN(c1cccc([N+](=O)[O-])c1)S(=O)(=O)c1ccccc1)N(Cc1ccccc1)Cc1ccccc1	?	?	-62*	-7%
COc1cc(C(=O)N2CCc3c([nH]c4ccccc34)C2c2ccc(F)cc2)cc(OC)c1OC (stereo not drawn)	.	8.9µM*	29	-14%
Cc1sc2ncnc(SCC(=O)N3CCC(c4noc5ccc(F)cc45)CC3)c2c1C	30%	9%	-1	-10%
COc1ccccc1C(CC(=O)Nc1ccc(C)c(C)c1)c1ccc(OC(C)C)cc1 (stereo not drawn)	?	-6%	-61*	-28%
COc1ccc2c(c1)CCc1c(C(=O)N3CC4(C)CC3CC(C)(C)C4)noc1-2 (stereo not drawn)	?	?	?	28%
CC1(C)CCN2CCC(C)(C)c3c(O)ccc1c32	.	.	-91*	?
COc1ccc(C2C(C(=O)N3CCOCC3)c3ccccc3C(=O)N2c2ccc(OC)cc2)cc1 (stereo not drawn)	-6%	-15%	21	-5%
SMILES	Marburg entry inh	LASV entry inh	HCMV antiviral	FMDV antiviral
O=C1/C(=C/c2ccncc2)N2CCC1CC2	?	?	4	10%
Cc1cc(C(=O)CN2C(=O)C3CC=CCC3C2=O)c(C)n1-c1ccccc1 (stereo not drawn)	?	?	-28	0%
Cc1ccc2cc(CNCCc3ccccc3C)c(=O)[nH]c2c1	-57%	4%	15	-17%
CC1(C)c2ccccc2N2CC(=O)N(CC(N)=O)C21C (stereo not drawn)	0%	2%	-1	6%
Cc1ccc(-c2csc3ncnc(Nc4ccc(N5CCOCC5)cc4)c23)cc1	?	13µM*	-90*	?
Cc1cccc(CN2C(=O)N/C(=C/c3cc(C)n(-c4cc(C)ccn4)c3C)C2=O)c1	?	11µM*	.	-30%
COc1cccc(/C=C/C(=O)OCC(=O)N(C)CC(=O)Nc2ccccc2Cl)c1OC	.	.	-9	1%
CCOC(=O)N1CCN(c2c(NCCCN(C)c3ccccc3)c(=O)c2=O)CC1	.	.	-75*	-16%
Cc1ccccc1OCC(=O)Nc1ccc(N2CCN(C(=O)c3ccco3)CC2)cc1	?	?	-73*	28µM*
Cc1onc(-c2c(F)cccc2Cl)c1C(=O)OCC(=O)Nc1cccc(S(=O)(=O)N(C)C)c1	16µM*	?	-70*	?
CC1(C)S[C@@H]2[C@H](NC(=O)[C@H](C(=O)O)c3ccsc3)C(=O)N2[C@H]1C(=O)O	?	8%	.	.
CC1CCCC(C)N1/N=C/c1c[nH]c2ccc(Br)cc12 (stereo not drawn)	?	-9%	-78*	-9%
CC(C)OC(=O)CCCCCN1C(=O)CSC1=S	-5%	3%	-17	-23%
O=C(/C=C/c1ccc(O)c([N+](=O)[O-])c1)c1ccc2ccccc2c1	-1%[46.1 µM]	15%[46.1 µM]	?	2%
Cc1ccc(-c2nc3ccc([N+](=O)[O-])cc3[nH]2)cc1	.	.	22	-45%
C=CCSc1nccc(-c2nn(-c3ccc(C)cc3)ccc2=O)n1	?	3.2µM*	-17	-10%
S=C(Nc1ccc(Nc2ccccc2)cc1)NC1CCCCCC1	?	?	-87*	28µM*
COc1ccc2oc(=O)c(-c3csc(/C(C#N)=C/c4ccc(F)cc4)n3)cc2c1	.	-11%[46.1 µM]	-12	-6%
CCOC(=O)N1CCN(c2c(NCc3ccc(Cl)cc3)c(=O)c2=O)CC1	.	.	-75*	-24%
C=CCOc1c(Br)cc(CNc2ccc(NC(=O)C(C)C)c(OC)c2)cc1OC	?	?	-98*	?
COc1ccc(/C=c2\sc3nc(=O)c(C)nn3c2=O)c(OC)c1	.	.	-62*	2%
COc1ccc(Cc2nc3ccc(C(=O)NCc4ncc(C)[nH]4)cc3o2)cc1OC	.	.	18	2%
CC(=O)Nc1ccc(S(=O)(=O)Nc2ccc(S(=O)(=O)N3CCCCCC3)cc2)cc1	5%	0%	41	46%
Clc1ccc(CSCCc2ccncc2)cc1	-3%	0%	?	?
COc1ccc([N+](=O)[O-])cc1Nc1c2ccccc2nc2ccccc12	.	.	?	32µM*
SMILES	Marburg entry inh	LASV entry inh	HCMV antiviral	FMDV antiviral
NC(=O)COc1ccc(C(=O)/C=C2/C(=O)Nc3ccccc32)cc1	?	?	-19	?
COc1ccc(/C=C2\SC(N3CCc4ccccc4C3)=NC2=O)cc1	?	?	29	-5%
Cc1ccc(-c2[nH]nc(N)c2N=Nc2cccc(Cl)c2C)cc1	20µM*	?	-28	?
Cc1cc(C)cc(NC(=S)N2CCN(c3ncc(C(F)(F)F)cc3Cl)CC2)c1	18%[46.1 µM]	?	-17	-8%
COC(=O)c1[nH]c2ccc(C)cc2c1NC(=O)CN1CCN(c2ccc(F)cc2)CC1	?	13µM*	-83*	25µM*
Cc1ccc(-c2nc(NC(=O)c3cc(C(C)(C)C)nn3C)sc2C)cc1Cl	?	?	-61*	?
COc1cc(-c2nc3ccc(C)cn3c2NCc2ccccc2)ccc1SC1CCCCC1	.	.	1	?
COc1ccc(NC(=O)/C(Cl)=C(/Cl)S(=O)(=O)Cc2ccccc2)cn1	?	22µM*	-105*	20µM*
